# Screens: PubChem, The Scripps Research Institute Molecular Screening Center
# CHRM1 PAM = positive allosteric modulators of human M1 muscarinic receptor; 0.088% of 360,000 active; CHO-K1 hM1, Fluo-8 calcium fluorescence, ACh EC20; 0% = ACh EC20, 100% = maximal ACh; AID 588819; activation, % at 3 µM; in the data active = activation above about 19%, passing the limit was not always enough
# Target sequence (P11229 whole entry, looked up): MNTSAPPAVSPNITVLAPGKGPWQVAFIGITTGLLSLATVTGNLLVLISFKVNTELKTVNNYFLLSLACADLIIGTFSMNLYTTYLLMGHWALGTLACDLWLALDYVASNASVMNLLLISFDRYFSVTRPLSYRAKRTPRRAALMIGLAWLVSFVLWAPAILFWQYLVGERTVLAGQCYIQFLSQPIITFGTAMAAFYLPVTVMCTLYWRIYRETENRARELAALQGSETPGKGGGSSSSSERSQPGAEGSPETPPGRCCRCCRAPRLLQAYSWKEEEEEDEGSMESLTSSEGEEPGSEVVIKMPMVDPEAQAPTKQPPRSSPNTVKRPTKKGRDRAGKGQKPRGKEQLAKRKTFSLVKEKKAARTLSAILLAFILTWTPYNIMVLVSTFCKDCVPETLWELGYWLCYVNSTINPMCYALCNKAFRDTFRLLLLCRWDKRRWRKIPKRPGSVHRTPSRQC
# M1 antag = antagonists of human M1 muscarinic receptor; P11229; CHO-K1 hM1, Fluo-8 calcium fluorescence, ACh EC80 antagonist; 1.3% of 360,000 active; inhibition, % at 3 µM;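 active = percent inhibition above its own plate's cutoff, namely the mean of that plate's compound wells plus 3 SD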;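 note: peak over basal fluorescence ratio during 140 s after agonist addition; 0% = ACh EC80 plus DMSO and 100% = DMSO alone without agonist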
# CHO-K1 Ca antag = M1 antagonist counterscreen hit in parental CHO-K1 cells; ATP-induced calcium, Fluo-8 fluorescence; AID 602250; inhibition, % at 3 µM; 0.6% of 360,000 active;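 active = inhibition above a per-plate cutoff, the plate's mean sample inhibition plus 3 SD, cut at about 24% in these data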;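 note: 0% = DMSO plus EC80 ATP and 100% = DMSO alone without ATP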
# M1 ag = agonists of human M1 muscarinic receptor; 0.33% of 360,000 active; CHO-K1 hM1, Fluo-8 calcium fluorescence, agonist mode; 0% DMSO, 100% acetylcholine EC100; AID 588814; activation, % at 3 µM;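 active = activation above the run's mean compound activation plus 3 SD, cut at about 16% in these data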;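 note: peak over basal fluorescence ratio within a 140 s kinetic read after compound addition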
# CHO-K1 Ca PAM = counter-screen for M1 PAMs: effect in parental CHO-K1 cells | ATP EC20, Fluo-8 calcium fluorescence; 0% at ATP EC20, 100% at ATP max | activation, % at 3 µM | 0.02% of 360,000 active | AID 602247;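 active = activation above the run cutoff, the mean activation of all test compounds plus 3 SD, cut at about 40% in these data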;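 note: peak over basal fluorescence ratio in a 140 s read after ATP addition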
# CHO-K1 Ca ag = counter-screen for M1 agonists: effect in parental CHO-K1 cells | Fluo-8 calcium fluorescence; scaled to maximal ATP response, vehicle zero | activation, % at 3 µM | 0.48% of 360,000 active | AID 602248; in the data active = activation above about 15%;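 note: untransfected CHO-K1 host cells lacking M1 receptor as counterscreen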
# * marks the source's active call; other numbers are inactive results; nt = no result given. This is a sample that favours compounds with a hit; in the whole collection about 2.3% have one here.
SMILES,CHRM1 PAM,M1 antag,CHO-K1 Ca antag,M1 ag,CHO-K1 Ca PAM,CHO-K1 Ca ag
O=C1C2CCCN2C(c2cccs2)N1c1ccc(F)cc1 (stereo not drawn),2.9,-3.1,6.8,-11.1,-5.0,2.8
O=C(CNC(=O)C12CC3CC(CC(C3)C1)C2)Nc1ncccc1O,3.0,-5.7,-18.4,-2.6,-2.0,0.3
Cc1cccc(N2CCN(C(=O)COc3noc4nc(C)cc(C)c34)CC2C)c1 (stereo not drawn),4.5,-12.5,-13.6,0.6,16.1,2.0
O=C(NCc1ccccn1)[C@@H]1CCCN1C(=O)[C@@H]1CCCN1,nt,nt,-19.1,nt,18.6,1.1
Cc1ccc(C(=O)NCCN2CCC(n3c(=O)[nH]c4ccccc43)CC2)cc1C,nt,nt,14.5,nt,-8.7,-0.1
CCN=C1SC(C(=O)Nc2ccc(OC)cc2)CC(=O)N1CC (stereo not drawn),-20.0,31.7*,19.2,-1.0,0.5,5.4
COCCCn1c(N)c(-c2nc3ccccc3n2C)c2nc3ccccc3nc21,-11.6,28.1*,6.8,4.2,7.5,9.7
CCOC(=O)c1oc2ccc(CNC3CCCCC3)c(Cl)c2c1C,-36.2,75.8*,-2.0,-11.5,-0.2,1.1
Cc1nnc(Nc2ccc(C(=O)N3CCOCC3)cc2)c2ccccc12,27.1*,-44.7,-20.3,0.1,19.3,-0.3
Cc1cc(Cl)ccc1NC(=S)NCCc1ccc(Cl)cc1,-10.8,21.7,25.5*,-2.5,-8.9,1.8
CCCCn1nnnc1C1(C)CCC(=O)N1CCCN1CCOCC1 (stereo not drawn),nt,nt,-0.4,nt,2.8,2.3
COc1ccc(C2(C)NC(=O)N(CC(=O)N3CCc4ccccc43)C2=O)cc1OC (stereo not drawn),2.5,1.0,-14.7,-3.0,7.7,-0.5
CC(C)=C[C@H]1C[C@H](C)[C@H]2CC[C@H](C)c3c(O[C@@H]4O[C@@H](C)[C@@H](O)[C@@H](O)[C@@H]4O)c(O)c(C)c1c32,9.1,-13.2,-2.1,1.5,5.6,0.0
OC[C@@H]1CN(Cc2ccc(-c3ccccc3)cc2)C[C@H](n2cnc3c(NCc4ccco4)ncnc32)O1,1.0,18.8,24.8*,5.8,-12.8,7.6
C1=C(CCNc2ncnc3nc[nH]c23)CCCC1,-18.6,28.3*,1.7,2.0,-8.8,8.2
O=C(O)CC(Cc1ccc(Cl)cc1)C(=O)NCC12CC3CC(CC(C3)C1)C2 (stereo not drawn),-11.2,31.5*,-5.1,-6.1,0.2,0.0
O=C(Nc1ccc(Nc2ccccc2)cc1)c1ccc(Cl)c([N+](=O)[O-])c1,-16.4,31.7*,11.2,-1.0,-12.9,6.2
COc1ccc2nc(Cl)c(C=O)c(N3CCOCC3)c2c1,12.7,-12.3,1.0,-0.5,4.7,0.1
Cc1ccc(-n2cnc3c(=O)[nH]cnc32)cc1[N+](=O)[O-],-1.6,1.2,-2.8,-4.3,-4.3,0.4
C[C@H]1CN=C(N(C)C)N1CC1CCCC1,-3.6,4.5,-9.9,11.6,10.2,0.9
CCCCCCCCN1C(=O)[C@H](CC(=O)NCCC(C)C)C[C@@]2(C(=O)OC)CCCCC=C12,nt,nt,-10.3,nt,0.4,-0.6
Cc1ccc2c(c1)C1CN(C)CCC1N2C(=O)c1cccc(S(=O)(=O)N2CC(C)CC(C)C2)c1 (stereo not drawn),-23.8,37.4*,-21.6,-7.9,20.0,0.9
CCCS(=O)(=O)NC(=O)C1(C)CCCN(C(=O)c2ccccc2Br)C1 (stereo not drawn),4.9,-3.0,1.4,-1.3,-6.6,0.0
O=S(=O)([O-])CCC[N+]1(CC#Cc2ccccc2)CCCCC1,2.4,-3.4,-13.4,-2.7,16.1,0.8
N=c1c2ccccc2nc2n1CCCCC2,-17.8,3.2,33.6*,-8.9,-9.6,-0.1
SMILES,CHRM1 PAM,M1 antag,CHO-K1 Ca antag,M1 ag,CHO-K1 Ca PAM,CHO-K1 Ca ag
COc1ccc(NC(=S)N(CCCN2CCCCCC2)Cc2cccs2)cc1,6.2,-8.6,-5.8,-5.5,-4.3,0.0
CC1(C)CC(=O)C(C=Nc2ccccc2Sc2ccccc2)=C(O)C1,-25.8,63.2*,-2.6,-5.9,1.2,0.5
O=C1c2cccc3cccc(c23)C(=O)N1CC1CCN(CC(O)COc2ccc3ccccc3c2)CC1 (stereo not drawn),-15.9,47.5*,-1.9,1.0,10.8,11.1
CCCCN1C[C@H](C)[C@@H](CC(=O)NC)C1=O,9.7,-12.5,-1.5,-1.1,15.6,0.5
COc1cc(S(=O)(=O)N2CCN(C)CC2)c(OC)cc1Cl,12.1,-1.7,23.9*,-2.1,-7.1,-0.2
O=C(CN1CCN(C(c2ccccc2)c2ccccc2)CC1)NC(=O)NCc1ccco1,-10.9,30.1*,26.9*,-4.5,-8.8,-0.5
CC1CN(C2CCCCC2)C(=O)NC1=O (stereo not drawn),5.2,-12.3,-6.9,-3.5,9.2,0.8
O=C(c1ccc(=O)n(Cc2ccccc2)n1)N1CCN(C/C=C/c2ccccc2)CC1,-18.6,41.3*,-2.7,-0.3,3.6,3.6
Cc1ccccc1-c1cnc(C(O)c2ccc(F)c(F)c2)[nH]1 (stereo not drawn),7.5,-16.1,11.7,-2.4,9.1,0.5
CCN(CC(=O)NCc1cccs1)C(=O)/C=C/c1cc(OC)ccc1OC,-4.1,2.4,24.5*,-2.0,-21.9,-0.5
COc1cccc(N2CCN(CC(=O)Nc3ccccc3C(=O)NCCc3ccccc3)CC2)c1,-12.0,22.3,-3.9,-3.6,0.1,3.6
O=C(N/N=C/c1cccnc1)c1ccc(CN2c3cccc4cccc(c34)S2(=O)=O)cc1,-2.2,-0.4,-9.7,8.6,7.8,1.9
CN1CCN(C(=O)/C(C#N)=C/c2ccc(F)cc2)CC1,3.3,-6.2,-2.9,-2.1,-9.5,0.1
Cc1ccc2c(c1)[C@H]1[C@H](CO2)[C@H](c2ccccc2)[C@]2(C)C(=O)Nc3ccccc3C(=O)N12,-37.9,86.5*,-9.5,-9.3,-5.0,-0.2
Cc1c(CCOC(=O)C23CC4CC(CC(C4)C2)C3)sc[n+]1Cc1ccccc1,-25.7,64.3*,7.4,-12.5,3.6,0.9
CNCCC=C1c2ccccc2C=Cc2ccccc21,-25.1,98.0*,3.9,-3.9,-2.8,0.8
COc1ccc(CN(C)C[C@@H]2OCc3cnnn3CCCC(=O)N([C@@H](C)CO)C[C@H]2C)cc1,-2.0,-5.8,4.8,-2.1,6.2,0.1
COc1ccc(Cn2cc(CN3CC(N4CCN(Cc5ccccc5F)CC4)CS3(=O)=O)nn2)cc1 (stereo not drawn),nt,nt,-11.6,nt,-10.1,2.8
COc1cccc(CN(C)CCCn2cnc(C(=O)Nc3ccc(C)c(C)c3)n2)c1,-1.0,-0.1,-13.4,-5.9,11.1,1.1
